Shown are actives, neighbours in structure and some others; about 2.4% of the full set was active somewhere.
Cruzain inh Det: inhibitors of Trypanosoma cruzi cruzain with detergent; P25779; purified cruzain, Z-FR-AMC fluorescence, 0.01% Triton; Potency, µM, without a hit: max response, negative = inhibition, most hits filed as inhibitors; hit rate 0.43% among 200,000; AID 1478;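 note: plate controls were neutral wells for no effect and buffer without enzyme for full effect; nearly all actives have a fitted effect of over 40% in size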
Target sequence (P25779 123-467 limits assumed): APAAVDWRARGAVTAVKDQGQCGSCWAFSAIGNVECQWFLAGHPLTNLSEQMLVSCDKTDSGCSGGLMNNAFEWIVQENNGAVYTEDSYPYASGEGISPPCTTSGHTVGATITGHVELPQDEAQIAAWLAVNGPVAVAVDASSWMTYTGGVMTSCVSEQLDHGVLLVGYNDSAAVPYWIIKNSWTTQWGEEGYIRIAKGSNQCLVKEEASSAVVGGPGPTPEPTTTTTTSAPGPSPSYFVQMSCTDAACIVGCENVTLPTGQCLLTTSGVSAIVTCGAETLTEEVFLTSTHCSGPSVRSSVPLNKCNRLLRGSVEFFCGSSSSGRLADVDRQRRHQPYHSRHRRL
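Purified cruzain (1.5 nM final) was preincubated with compounds for 15 min at room temperature in 100 mM sodium acetate pH 5.5, 5 mM DTT, 0.01% Triton X-100. Reaction started with 2 uM Z-FR-AMC; AMC fluorescence change over 60 s gave activity.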
Cruzain noTriton: inhibitors of Trypanosoma cruzi cruzain without detergent; P25779; hit rate 2.3% among 200,000; purified cruzain, Z-FR-AMC fluorescence, no detergent; Potency, µM, for inactives: max response, negative = inhibition, hits mostly inhibitors;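 note: plate controls were enzyme without inhibitor for no effect and buffer without enzyme for full effect; nearly all actives have a fitted effect of over 40% in size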
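Purified cruzain at 1.5 nM, pre-incubated 15 min with compound at room temperature in 100 mM sodium acetate pH 5.5, 5 mM DTT, 0.00005% Triton X-100. Reaction started with 2 uM Z-FR-AMC; AMC fluorescence increase over 60 s gives rate.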
An asterisk follows results filed as active; u = inconclusive. Calls come from the whole dose curve; as a rule, active = well fitted curve in the direction sought with a large enough effect; inconclusive = small, poorly fitted or top-dose-only effect, or another doubt; inactive = no such curve, though single readings can be large; an effect the other way counts as inactive or inconclusive. Potency is the fitted concentration of half-maximal effect.

SMILES | Cruzain inh Det | Cruzain noTriton
Cn1ccc2cc(S(=O)(=O)N3CCCC(C(=O)NCc4ccc(F)cc4)C3)ccc21 (stereo not drawn) | -3.4% | u
Cc1ccc(C)c(C(=O)CSc2nc3cc(C(=O)NC4CCCC4)ccc3c(=O)n2CC2CCCO2)c1 (stereo not drawn) | -2.0% | -20.2%
N/N=C1/CC(=O)NC(=O)N1 | -0.4% | -6.0%
Cc1cc(-c2nnc(SCC(=O)c3ccc(Cl)cc3)o2)no1 | -4.1% | 25.1µM*
O=C(Nc1ccc2nc(-c3ccccc3)[nH]c2c1)c1ccco1 | -1.6% | -29.2%
CCOc1ccccc1-c1noc(CSc2nnc(-c3ccccc3)n2-c2ccc(OC)cc2)n1 | -3.7% | -8.8%
COc1ccc(OC)c(Nc2nc(-c3sc(N)nc3C)cs2)c1 | u | 25.1µM*
CCc1c(C)c2ccc3c(c2oc1=O)CN(Cc1ccccc1)CO3 | -16.8% | u
COc1ccc(C(=O)Nc2cccc(OC)c2)cc1 | 3.7% | 0.0%
CCn1c(Oc2ccc(F)cc2F)nc2c1c(=O)n(C)c(=O)n2C | 1.1% | -3.3%
COc1cccc(OCc2cc(C3Nc4ccccc4C(=O)N3Cc3ccco3)ccc2OC)c1 (stereo not drawn) | -6.5% | 15.8µM*
CCOC(=O)c1ccc(N=C2C(=S)N(c3ccc(C(=O)OCC)cc3)C(=N)N2/N=C/c2ccccc2)cc1 | -12.3% | 12.6µM*
COc1ccc(CNC(=O)c2cnc(N3CCCC3)nc2C)c(OC)c1 | -1.7% | 2.2%
CCOCCCNC(=O)c1ccc2c(=O)n(CCc3ccc(OC)c(OC)c3)c(=O)[nH]c2c1 | 0.4% | 5.6%
Cc1sc2cc3c(c(C(=O)c4ccccc4)[n+]2c1C)-c1cccc2cccc-3c12 | -16.0% | -28.6%
COc1ccc(NC(=O)CN2C(=O)CSc3ccc(S(=O)(=O)N(C)C)cc32)cc1Cl | -2.6% | u
O=C(Nc1nc2n(n1)C(c1ccc(F)cc1)C=C(c1ccc(Cl)cc1)N2)c1ccc([N+](=O)[O-])cc1 (stereo not drawn) | -4.0% | -4.5%
COc1ccc(-c2cc(C(=O)NCCc3ccc(OC)c(OC)c3)c3ccccc3n2)cc1 | -4.9% | u
C=CCNc1oc(/C=C/c2ccccc2)nc1C#N | 31.6µM* | u
COc1ccc(C(=O)Nc2ccccc2-c2nc(-c3ccc(OC)cc3)no2)cc1 | -1.9% | -5.3%
Cc1cccc(NC(=O)CSc2nc3ccc(NC(=O)c4ccccc4)cc3s2)c1 | -1.7% | -27.2%
CCCN(CCC)C(=O)Cn1c(=O)n(-c2ccc(OC)cc2)c(=O)c2ccc(C(=O)NCc3ccc(C)cc3)cc21 | -1.0% | u
CC[C@@H]1C(c2cccc(C)c2)=NN(c2ccccc2)[C@H]1C(=O)N1CCOC1=O | 0.6% | 2.9%
CCOC(=O)CCCSc1nc(-c2ccc3c(c2)OCO3)cc(C(F)(F)F)c1C#N | -3.6% | 25.1µM*
COc1ccc(-c2cc(-c3ccccc3)nc(SCC(=O)Nc3ncc(C)s3)c2C#N)cc1 | -5.2% | 7.94µM*
SMILES | Cruzain inh Det | Cruzain noTriton
CCCc1nnc(NC(=O)C(CC)Sc2nnc3c4ccccc4n(C)c3n2)s1 (stereo not drawn) | -1.9% | -3.1%
COc1ccc(S(=O)(=O)c2c(Nc3ccccc3F)sc(C(=O)c3cccc(OC)c3)c2N)cc1 | -1.2% | 12.6µM*
COc1ccc(C2/C=C\CC(NC(=O)OCC3c4ccccc4-c4ccccc43)CC(=O)N2Cc2cccc(F)c2)cc1 (stereo not drawn) | 0.5% | u
CCOc1ccc(-c2nnc(SCC(=O)Nc3ccc(C)cc3Cl)o2)cc1 | 28.2µM* | u
O=S(=O)(NCc1csc(-c2ccccc2)n1)c1ccccc1 | -7.3% | 6.2%
COC(=O)c1c(-c2cccs2)csc1NC(=O)COc1ccc(C(C)C)cc1 | -9.3% | u
Cc1cnc2c(c1SCC(=O)Nc1ccc(F)cc1F)c(=O)n(C)c(=O)n2C | 1.1% | 14.2%
COc1ccc(C(=O)Nc2cccc(-c3cn4ccsc4n3)c2)cc1OC | 2.0% | u
O=C(Nc1ccc(O)c(-c2nc3ccccc3o2)c1)C1(c2ccccc2)CCCC1 | -0.5% | 25.1µM*
CC(=O)c1ccc(N2CCN(c3ncnc4onc(-c5ccc(Cl)cc5)c34)CC2)cc1 | -16.4% | 3.16µM*
Cc1ccc(S(=O)(=O)N2CCOCC2)cc1C(=O)Nc1ccccc1C(=O)O | 0.1% | 3.1%
Cc1cc(C)cc(-n2nnnc2SCC(=O)Nc2nc(-c3ccc(F)cc3)cs2)c1 | 5.5% | 25.1µM*
Cc1cc(C)nc(NC(=NCCc2c[nH]c3ccccc23)NC(=O)Nc2cccc([N+](=O)[O-])c2)n1 | -3.2% | 10µM*
COc1cccc(-c2ccc(C#N)c(SCC(=O)NCCc3cccc(Cl)c3)n2)c1 | -4.0% | 31.6µM*
Cc1ccc2sc(NC(=O)CN3C(=O)CCC3=O)nc2c1C | -2.7% | 0.8%
Cn1c(=N)c(S(=O)(=O)c2ccc(F)cc2)cc2c(=O)n3ccccc3nc21 | 31.6µM* | u
C=CC#CC[N+]1(CC#Cc2ccccc2)CCOCC1 | 25.1µM* | -7.9%
O=c1nc(Nc2ccccc2)sc2ccc([N+](=O)[O-])cc12 | -3.1% | 10µM*
CC(C)NC(=O)C1CCC(Cn2c(=O)c3sccc3n(CC(=O)Nc3ccccc3)c2=O)CC1 (stereo not drawn) | -0.8% | 17.6%
COc1cccc(C2c3c(oc4cc(C)cc(C)c4c3=O)C(=O)N2CCc2ccc(OC)c(OC)c2)c1 (stereo not drawn) | 0.0% | 9.4%
COc1ccccc1C1Nc2cccc3cccc(c23)N1 | -4.3% | 25.1µM*
COc1ccccc1CNC(=O)c1cnc2sc(N3CCCCCC3)nn2c1=O | -7.5% | -4.6%
O=C1CS(=O)(=O)C2(C(=O)N(Cc3cccc(F)c3)c3ccccc32)N1c1ccccc1 (stereo not drawn) | -6.0% | 10µM*
Cc1cc(C)c(NC(=O)Cn2c(=O)n(CC(=O)NCc3ccccc3Cl)c(=O)c3sccc32)c(C)c1 | -1.0% | -5.3%
O=C(Nc1cc(Cl)ccc1Cl)c1cc(S(=O)(=O)N2CCCc3ccccc32)ccc1F | 0.4% | 2.4%
SMILES | Cruzain inh Det | Cruzain noTriton
CN(C(=O)c1nn(C)c2c1COc1ccccc1-2)c1cccc(C(F)(F)F)c1 | -0.8% | 5.4%
COC(=O)C1=NN(c2ccccc2)C2(S1)SC(C(C)=O)=C(C)N2c1ccccc1 (stereo not drawn) | 0.4% | 1.8%
Cc1cc(C)nc(NC(=O)CSc2nc3cc(Cl)ccc3s2)n1 | -3.4% | 6.4%
COc1ccc(-n2c(/C=C/c3cccc4ccccc34)nc3ccccc3c2=O)cc1OC | -2.8% | u
O=C(Nc1ccc2nc(SCC(=O)N3CCCc4ccccc43)sc2c1)c1ccccc1 | -5.4% | u
O=C(Nc1ccc(Cl)cc1)NC1CCCCC1 | -1.4% | -2.2%
O=C1N=c2ccccc2=C1c1sc(=S)n(CC2CCCO2)c1O (stereo not drawn) | 7.9% | -13.0%
CN(Cc1ccccc1)c1ccc(-c2nc(-c3ccncc3)no2)cc1[N+](=O)[O-] | -2.5% | 11.2%
Oc1csc(Cc2nc(-c3ccc(-c4ccccc4)cc3)cs2)n1 | 3.1% | 10µM*
CC(=O)C1=NN(c2ccccc2)C2(S1)S/C(=C\c1ccccc1)C(=O)N2c1ccccc1 (stereo not drawn) | 2.0% | 10µM*
COC(=O)c1ccc(Cl)cc1NC(=O)Nc1nnc(N2CCCC2)s1 | -4.2% | 9.5%
CCOC(=O)c1[nH]c(C)c(CCC(=O)NCc2cccc(C)c2)c1C | 4.1% | -3.6%
Cc1ccc(NC(=O)Nc2nnc(N3CCCC3)s2)cc1 | -5.1% | 23.2%

Screening data: PubChem, National Center for Advancing Translational Sciences (NCATS)
